SMN2 splice enh – qHTS Assay for Enhancers of SMN2 Splice Variant Expression; Potency, µM (series often up to 46.1 µM), for inactives: at the top dose activity change, positive = activation, actives largely listed as activators; hit rate 2.8% among 210,000; AID 1458, 2008; HEK293 SMN2-luciferase splicing reporter, luminescence, 30-36 h; also: % of control where 0% means no effect; nearly all actives have a fitted effect of over 55% in size
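HEK293 cells carry an SMN2 […]–luciferase reporter in which exon 7 inclusion puts luciferase in frame. Cells were plated 10-12 h before compound addition, then incubated 30-36 h at 37C. ONE-Glo luminescence was read; sodium butyrate at 4.5 mM final served as control.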
Rab9 prom act – qHTS Assay for Rab9 Promoter Activators. Huh7 Rab9 promoter-luciferase reporter, luminescence, 24 h. AID 485297, 2010. Potency, µM (highest dose often 9.22 µM), without a hit: at the top dose activation, negative = inhibition, hits mostly activators. hit rate 2.8% among 320,000; also: % of control where 0% means no effect; nearly all actives have a fitted effect of over 60% in size
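Cell-based reporter: Huh7 stable for Rab9 promoter-driven luciferase, plated in reduced-serum medium with 10% FBS at 1500 cells/well, compound-treated 24 h at 37 °C, luminescence read after 10 min reagent.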
NPC1 prom act – qHTS Assay for NPC1 Promoter Activators; Huh7 NPC1 promoter luciferase reporter, 24 h; Potency, µM (highest dose often 9.22 µM), without a hit: at the top dose activation, actives largely listed as activators; hit rate 2.4% among 320,000; AID 485313, 2010; also: % of control where 0% means no effect; nearly all actives have a fitted effect of over 60% in size
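Luminescence read-out of NPC1 promoter-driven luciferase in stably transfected Huh7 cells; compounds delivered in DMSO and left 24 h at 37C, 5% CO2, qHTS titration format.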
ELG1 repair inh – qHTS screen for small molecules that inhibit ELG1-dependent DNA repair in human embryonic kidney (HEK293T) cells expressing luciferase-tagged ELG1 | HEK293T ELG1-luciferase reporter, luminescence, 16 h; DNA damage induced by 5-fluorouridine | Potency, µM (highest dose often 46.1 µM), inactives show at the highest dose activity change, negative = inhibition, usual class: inhibitors | hit rate 2.3% among 330,000 | AID 504467, 2011; also: % is scaled to controls: 0 for no effect and ±100 for the full control effect; nearly all actives have a fitted effect of over 55% in size
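In this reporter screen, reduction of luminescence relative to DMSO vehicle indicated activity. Compounds and 5-fluorouridine were added together to 2,000 cells per well, incubated for 16 hr at 37 °C, then developed with ONE-Glo.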
FLuc counter – qHTS profiling assay for firefly luciferase inhibitor/activator using purifed enzyme and Km concentrations of substrates (counterscreen for miR-21 project). Luciferin 4-monooxygenase (Photinus pyralis), P08659. purified FLuc, Km substrates, luminescence inhibition. Potency, µM (doses to about 57.5 µM), for inactives: top-dose activity change, negative = inhibition, usual class: inhibitors. hit rate 6.9% among 360,000. AID 588342, 2011;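 also: plate controls were vehicle for no effect and reference inhibitor for full effect; nearly all actives have a fitted effect of over 55% in size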
Target sequence (P08659 whole entry, looked up): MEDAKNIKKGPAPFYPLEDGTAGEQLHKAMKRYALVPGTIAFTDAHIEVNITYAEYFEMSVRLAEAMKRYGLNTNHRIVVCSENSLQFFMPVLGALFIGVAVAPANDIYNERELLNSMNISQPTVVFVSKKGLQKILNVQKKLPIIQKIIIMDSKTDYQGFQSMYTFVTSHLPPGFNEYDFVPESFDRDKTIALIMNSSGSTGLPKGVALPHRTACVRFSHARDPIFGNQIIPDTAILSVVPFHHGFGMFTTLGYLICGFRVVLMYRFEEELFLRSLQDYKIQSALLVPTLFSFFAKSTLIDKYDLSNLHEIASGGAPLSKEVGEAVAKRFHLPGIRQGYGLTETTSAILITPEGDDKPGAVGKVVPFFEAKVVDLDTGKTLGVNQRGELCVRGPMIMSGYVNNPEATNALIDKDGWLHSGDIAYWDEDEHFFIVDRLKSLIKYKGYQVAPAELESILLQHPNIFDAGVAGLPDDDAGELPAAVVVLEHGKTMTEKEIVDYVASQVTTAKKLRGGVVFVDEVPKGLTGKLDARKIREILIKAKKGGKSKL
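Purified P. pyralis luciferase (10nM final) with 10uM D-luciferin and 10uM ATP (Km levels) in 50mM Tris acetate pH 7.5, 10mM Mg acetate, 0.01% Tween-20, 0.05% BSA; qHTS 6-point titration, ~60 µM downward; luminescence read.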
ELG1 genotox – qHTS screen for small molecules that induce genotoxicity in human embryonic kidney (HEK293T) cells expressing luciferase-tagged ELG1. HEK293T ELG1-luciferase reporter, luminescence, 16 h. Potency, µM (highest dose often 46 µM), without a hit: at the top dose activity change, positive = activation, actives largely listed as activators. hit rate 1.3% among 330,000; also: % of control where 0% means no effect; nearly all actives have a fitted effect of over 60% in size
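Luminescence read-out: rising ELG1-luciferase signal, reflecting elevated ELG1 protein under genetic stress, flags genotoxic compounds. Cells were treated for 16 hr at 37 °C before ONE-Glo detection.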
Starred values were filed as active, the others as inactive; [ ] = dose if it differs, or a comment. Most compounds without a hit are left out; they make up all but 9.2% or so of the library. Calls follow the shape of the dose curve; as a rule, active = well fitted curve in the direction sought with a large enough effect; inconclusive = small, poorly fitted or top-dose-only effect, or another doubt; inactive = no such curve, though single readings can be large; an effect the other way counts as inactive or inconclusive. Potency is read from the fitted curve at half-maximal effect.

What do the screens show for `C=CCn1c(O)c(N=NC(=S)Nc2cccc(C)c2)c2ccccc21`?
SMN2 splice enh: -68.5%; Rab9 prom act: -15.1%; NPC1 prom act: -8.0%; ELG1 repair inh: 14.6%; FLuc counter: 2.8%; ELG1 genotox: 1.0%

How did Cc1ccc(NC(=O)CSc2nnc(-c3cc4occc4n3C)n2-c2ccccc2C)cc1F do in these assays?
FLuc counter: 3.0%

What do the screens show for `O=C(NCC1CC1)Nc1ccc(Cl)cc1`?
Rab9 prom act: inconclusive; NPC1 prom act: inconclusive; ELG1 repair inh: inconclusive; FLuc counter: 16.9µM*; ELG1 genotox: inconclusive

How did O=C1c2ccccc2CCC12N=NCC2c1ccccc1 (stereo unspecified) do in these assays?
SMN2 splice enh: -14.7%; Rab9 prom act: -4.8%; NPC1 prom act: -5.4%; ELG1 repair inh: inconclusive; FLuc counter: 16.9µM*; ELG1 genotox: 1.9%

Results for COc1cccc(C(=O)NC2=NCCS2)c1OC ?
SMN2 splice enh: inconclusive; Rab9 prom act: inconclusive; NPC1 prom act: 27.7%; ELG1 repair inh: inconclusive; FLuc counter: inconclusive; ELG1 genotox: inconclusive

Results for Cc1cc(C(=O)CSc2nncs2)c(C)n1Cc1ccco1 ?
SMN2 splice enh: 3.4%; Rab9 prom act: 0.708µM*; NPC1 prom act: 0.631µM*; ELG1 repair inh: inconclusive; FLuc counter: 4.78µM*; ELG1 genotox: inconclusive

What do the screens show for `COc1ccc(CCNC(=O)C2CCCN(c3nc4ccccc4s3)C2)cc1OC` (stereo unspecified)?
Rab9 prom act: 0.0%; NPC1 prom act: 11.5%; ELG1 repair inh: 18.3µM*; FLuc counter: -13.6%; ELG1 genotox: -10.3%

What do the screens show for `O=S(=O)(c1ccccc1OC(F)(F)F)N1CCN(c2ccnc3cc(Cl)ccc23)CC1`?
Rab9 prom act: -1.2%; NPC1 prom act: -4.3%; ELG1 repair inh: 20.6µM*; FLuc counter: 5.7%; ELG1 genotox: -25.6%

How did Clc1ccc(Br)cc1-c1nc(-c2ccncc2)no1 do in these assays?
SMN2 splice enh: inconclusive; Rab9 prom act: 22.0%; NPC1 prom act: 1.9%; ELG1 repair inh: inconclusive; FLuc counter: inconclusive; ELG1 genotox: 20.6µM*

How did CC(C)c1ccc(N=C2N=C(N)c3ccccc32)cc1 do in these assays?
Rab9 prom act: inconclusive; NPC1 prom act: -2.7%; ELG1 repair inh: inconclusive; FLuc counter: 0.477µM*; ELG1 genotox: inconclusive

Results for Cc1ccnc(NC(=O)c2cc([N+](=O)[O-])cc([N+](=O)[O-])c2)c1 ?
SMN2 splice enh: 11.7%; Rab9 prom act: 0.0%; NPC1 prom act: 0.0%; ELG1 repair inh: 2.9%; FLuc counter: -2.4%; ELG1 genotox: 11.9%

Results for CCOC(=O)N1CCN(C(=O)CCSc2ccc(C)cc2)CC1 ?
SMN2 splice enh: 12.2%; Rab9 prom act: 10.2%; NPC1 prom act: 7.9%; ELG1 repair inh: inconclusive; FLuc counter: -2.9%; ELG1 genotox: 6.3%

How did Cc1cccnc1NC(=O)C(C)Oc1ccccc1 (stereo unspecified) do in these assays?
SMN2 splice enh: 6.4%; Rab9 prom act: -1.1%; NPC1 prom act: -1.9%; ELG1 repair inh: 0.0%; FLuc counter: 7.4%; ELG1 genotox: 0.5%

What do the screens show for `Cn1c(C(=O)Nc2ccc3c(c2)OCCO3)cc2sccc21`?
SMN2 splice enh: 7.08µM*; Rab9 prom act: 1.12µM*; NPC1 prom act: 1.26µM*; ELG1 repair inh: inconclusive; FLuc counter: 1.07µM*; ELG1 genotox: 2.06µM*

What do the screens show for `Cc1csc(NC(=O)c2ccc(C)o2)n1`?
Rab9 prom act: 3.55µM*; NPC1 prom act: inconclusive; ELG1 repair inh: inconclusive; FLuc counter: 15.1µM*; ELG1 genotox: inconclusive

Results for COc1cc(-c2nn3c(-c4ccccc4)nnc3s2)cc(OC)c1OC ?
SMN2 splice enh: -3.3%; Rab9 prom act: -2.7%; NPC1 prom act: 13.7%; ELG1 repair inh: inconclusive; FLuc counter: 5.6%; ELG1 genotox: -3.0%
